# Rows were chosen to be rich in hits. Some 5.5% of all compounds tested hit in one or more screens of this group.
# Sfp PPTase inh – inhibitors of Bacillus subtilis Sfp phosphopantetheinyl transferase. 310,000 tested, 3.5% active. Biochemical Sfp PPTase activity, qHTS. Potency, µM, most hits filed as inhibitors;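 note: the enzyme is Sfp with the accession as filed and its product quenches rhodamine fluorescence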
#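 Compounds were incubated with enzyme (final 15 nM) for 15 min at room temperature before substrate addition started the reaction. Fluorescence at 525 nm excitation, 598 nm emission was recorded immediately and after 30 minutes.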
# Giardia kill – Giardia lamblia killing | activity change, % at 7.66 µM, hits read low | Giardia lamblia trophozoite viability | 340,000 tested, 0.15% active | AID 540267; in the data active = activity change below about -80%; inconclusive = between about -30% and that limit;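 note: parasites exposed to compound for two days anaerobically before the ATP read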
#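 Compounds were tested on trophozoites seeded at 100 cells/well and held 48 hrs at 37 deg C anaerobically. An ATP-based luminescent kit measured the remaining live cells.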
# ELG1 DNA repair – inhibitors of ELG1-dependent DNA repair in HEK293T cells; HEK293T ELG1-luciferase reporter, luminescence, 16 h; DNA damage induced by 5-fluorouridine; Potency, µM (doses to about 46.1 µM), most hits filed as inhibitors; 330,000 tested, 2.3% active; AID 504467; note: nearly all actives have a fitted effect of over 55% in size
#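 5-Fluorouridine DNA damage + compound/DMSO, 2,000 cells/well, 16 h, 37 °C/5% CO2. ONE-Glo, 30 min RT, luminescence. Readout = decrease in reporter signal.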
# Coupling enz – coupling enzyme interference in Giardia aldolase counter-screen; coupling enzyme system counterscreen, AmpLite Red fluorescence; activity change, negative = inhibition, % at 58.2 µM, hits read low; 290,000 tested, 0.67% active; AID 2472; in the data active = activity change below about -30%
#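 Coupling enzymes only (glyceraldehyde-3-phosphate) + compound, at 57.5 uM final, 10 min RT; add substrate/coupling/AmpLite Red mix, 20 min RT; fluorescence ex 525/em 598 nm. Actives flag coupling-system interference.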
# A number is an active result; – = inactive; ? = inconclusive; · = no result shown. Unless noted, calls come from the whole dose curve; as a rule, active = well fitted curve in the direction sought with a large enough effect; inconclusive = small, poorly fitted or top-dose-only effect, or another doubt; inactive = no such curve, though single readings can be large; an effect the other way counts as inactive or inconclusive.
SMILES,Sfp PPTase inh,Giardia kill,ELG1 DNA repair,Coupling enz
O=C1[C@@H]2[C@H]3[C@H](O)[C@H](O)C/C(=N/OCc4ccccc4)[C@H]3CC[C@H]2C(=O)N1c1ccc(F)cc1F,–,·,·,–
O=C(Nc1nc2ccccc2s1)c1cc(-c2ccccc2)nn1-c1ccccc1,?,–,?,–
N#Cc1ccc(-c2nc3ccccc3c(=O)n2O)cc1,–,–,?,–
CC(C)CN(C(=O)CSc1n[nH]c(-c2cccs2)n1)C1CCS(=O)(=O)C1 (stereo not given),·,–,–,·
CCN1CCN(CCCNC(=O)c2ccc(/C=C3/Sc4ccccc4N(Cc4ccccc4F)C3=O)cc2)CC1,50µM,–,–,–
O=C(NC1CCCCC1)c1ccc([N+](=O)[O-])o1,–,-95,?,–
Cc1c(NC(=O)C(C)OC(=O)c2ccc(NC(=O)CC#N)cc2)c(=O)n(-c2ccccc2)n1C (stereo not given),·,–,–,·
O=c1cc(-c2ccccc2)oc2cc(O[C@@H]3O[C@H](CO)[C@@H](O)[C@H](O)[C@H]3O)c(O)c(O)c12,50µM,·,·,–
Cc1cc(C)cc(NS(=O)(=O)c2ccc3[nH]cc(C(=O)NCc4ccco4)c(=O)c3c2)c1,?,–,10µM,–
CC(C)(C)OC(=O)C[C@H]1C/C=C\C[C@H](CC(=O)NCCO)C(=O)NC[C@H](c2ccccc2)OC1=O,·,–,?,·
O=[N+]([O-])c1ccc(CNC2CCCc3ccccc32)cc1 (stereo not given),63µM,–,–,–
O=C(C1CCCN(S(=O)(=O)c2ccc(F)cc2)C1)N(Cc1cccs1)C1CC1 (stereo not given),–,–,12µM,–
CCC(=O)Nc1c(-c2cccs2)c(=O)c2ccccc2n1C,89.1µM,–,–,–
CC1=Nn2c(nnc2C2CCCCC2)SC1,79µM,–,–,–
O=C(O)c1ccc2nc(-c3ccco3)c(-c3ccco3)nc2c1,7.94µM,–,–,-35.4
Cc1cc2nc(-c3ccc[nH]c3=O)[nH]c2cc1C,–,-94,?,–
O=C(CNC(=O)c1ccccc1)NCCc1ccc(O)c(O)c1,50µM,·,–,–
CCOc1ccc2[nH]c(=O)c(C(c3nnnn3C3CCCCC3)N3CCN(CC)CC3)cc2c1 (stereo not given),–,–,–,–
COc1cc(/C=N/n2c(=S)[nH]nc(C)c2=O)cc([N+](=O)[O-])c1O,14µM,–,–,–
Clc1ccc(SCNc2ccccc2Cl)cc1,44.7µM,–,–,–
Cc1ccsc1/C=N/NC(=O)c1nnn(-c2nonc2N)c1CN(C)c1ccccc1,–,?,–,–
Cc1nc(Nc2nc(CSc3ccc(Cl)cc3)cc(=O)[nH]2)nc2ccccc12,–,–,–,–
CC[C@H](C)[C@H](NC(=O)[C@H](C)NC(=O)[C@H](CC(N)=O)NC(=O)[C@H](CCCCN)NC(=O)[C@H](Cc1ccccc1)NC(=O)[C@H](CC(C)C)NC(=O)[C@@H](NC(=O)[C@@H](NC(=O)[C@H](CC(C)C)NC(=O)[C@@H]1CCCN1C(=O)[C@@H](NC(=O)[C@H](CCC(N)=O)NC(=O)[C@H](CO)NC(=O)[C@H](CCCCN)NC(=O)[C@H](CCC(=O)O)NC(=O)[C@H](CO)NC(=O)[C@@H](NC(=O)[C@H](CCSC)NC(=O)[C@H](Cc1ccccc1)NC(=O)CNC(=O)CNC(=O)[C@@H](N)Cc1ccc(O)cc1)[C@@H](C)O)[C@@H](C)O)C(C)C)[C@@H](C)O)C(=O)N[C@H](C(=O)N[C@@H](CCCCN)C(=O)N[C@@H](CC(N)=O)C(=O)N[C@@H](C)C(=O)N[C@@H](Cc1ccc(O)cc1)C(=O)N[C@@H](CCCCN)C(=O)N[C@@H](CCCCN)C(=O)NCC(=O)N[C@@H](CCC(=O)O)C(=O)O)[C@@H](C)CC,–,·,·,–
COc1cccc(OC)c1C(=O)Nc1ccc(C(=O)NCc2ccccc2)cc1,–,–,–,–
O=C(NC1CCCCCC1)C(=O)NC1CC1,–,–,–,–
SMILES,Sfp PPTase inh,Giardia kill,ELG1 DNA repair,Coupling enz
CC(C)c1nc2oc3c(N(C)CCO)ncnc3c2c2c1CCC2,–,–,?,–
COc1cc(/C=N/n2c(-c3cc(C)[nH]n3)n[nH]c2=S)cc(OC)c1O,28µM,–,–,–
C=Cc1ccc(Cn2c(C(=O)O)c(CNCc3ccccc3)c3ccc(C)cc32)cc1,·,–,·,·
CC(=O)N[C@@H](Cc1c[nH]c2ccccc12)C(=O)O,–,·,·,–
O=C(O)/C=C/C(=O)Nc1ccc(O)cc1,–,–,–,–
Cc1cc(C)c(C)c(S(=O)(=O)N2CCC(C(=O)Nc3ccncc3)CC2)c1C,–,–,–,·
COc1ccc(CNc2ccnc(-c3ccc(C(=O)N(C)C)cc3)n2)c(OC)c1,–,·,·,–
CC(=O)OCCCNc1cc(Sc2ccc(C)cc2)c2nonc2c1[N+](=O)[O-],–,–,?,–
Cc1cc(Br)cc(Br)c1OCC(=O)NNC(=O)Nc1ccccc1,·,–,·,·
CN(C)C/C=C/C(O)(c1ccccc1)c1ccccc1,–,–,?,–
O=S(=O)(Nc1ccc2nc(C(F)(F)F)[nH]c2c1)c1ccccc1,–,–,10µM,–
Cc1cc(C)c(S(=O)(=O)/N=C2\C=C(Nc3ccc(C(=O)O)cc3)C(=O)c3ccccc32)c(C)c1,50µM,–,3.3µM,-42
COc1ccc(-c2csc3nc(-c4cccnc4)nc(Cl)c23)cc1OC,25.1µM,–,?,–
O=C(NCC(c1ccco1)N1CCc2ccccc21)c1cccc([N+](=O)[O-])c1 (stereo not given),·,–,?,·
COc1ccc(/C(=N/Nc2ncnc3ccccc23)C(=O)O)cc1,63µM,–,?,–
CCOc1ccc(NC(=S)Nc2cccc3cnccc23)cc1,?,–,–,-44.5
O=C(Nc1cccc(C(F)(F)F)c1)c1ccc2nc(-c3ccco3)c(-c3ccco3)nc2c1,28.2µM,–,20.6µM,-39.1
O=c1[nH]c2c(s1)C(c1ccco1)C1C3CCC(C3)C1S2 (stereo not given),45µM,–,–,-44
O=C(NN=Cc1cccc([N+](=O)[O-])c1)c1cc(-c2cccnc2)nc2ccccc12,·,–,23µM,·
Cc1cc(C2=CC(C)(c3cc(C)oc3C)Nc3nc(C(F)(F)F)nn32)c(C)o1 (stereo not given),13µM,·,?,–
CN(C)S(=O)(=O)c1cc(NC(=O)CNCc2ccccc2)ccc1Cl,–,–,–,–
CN1C(=O)/C(=C2\SC(N3CCCCCC3)=NC2=O)c2ccccc21,–,–,?,–
COc1cccc(-n2c(-c3cccc(S(=O)(=O)N(C)C)c3)n[nH]c2=S)c1,50.1µM,–,–,–
S=c1[nH]nc(-c2ccco2)n1-c1ccc(Cl)cc1,–,–,–,–
NC1(C(=O)O)CCc2cc(P(=O)(O)O)ccc21 (stereo not given),56.2µM,·,·,·
SMILES,Sfp PPTase inh,Giardia kill,ELG1 DNA repair,Coupling enz
COc1ccc(-c2ccc(C(=S)N3CCN(C(C)=O)CC3)o2)cc1,13µM,–,?,–
COC[C@@H](O)[C@@H](OC)[C@H](OC)[C@H](Cc1c(OC)cc(OC)cc1OC)OC,–,·,·,–
Cc1ccc(Cn2cc(C(=O)c3ccc(F)cc3)c(=O)c3cc4c(cc32)OCCO4)cc1,–,–,20.6µM,–
COc1ccc(N(CC(=O)Nc2cccc(N(C)S(C)(=O)=O)c2)S(=O)(=O)c2ccc(F)cc2)cc1,–,–,13µM,–
CCc1ccc(OCCCC(=O)NCc2ccccc2)cc1,–,–,–,–
CC1CCCCN1C(=O)c1ccc(OC2CCN(S(=O)(=O)N(C)C)CC2)cc1 (stereo not given),–,–,9.2µM,–
Cc1cccc(-n2c(-c3ccncc3)n[nH]c2=S)c1,79.4µM,–,–,–
Cc1cc(C)c2cc(C(=O)N3CCN(c4ncccc4C(F)(F)F)CC3)[nH]c2c1,–,–,?,–
Cc1ccc(C(=O)/C=C\NCc2ccccc2)cc1,89µM,–,?,–
O=C1c2ccccc2C(=O)c2[nH]c(=O)[nH]c21,–,?,7.3µM,–
